Among all 31,000 sequences or so, about 1,400 (4.5%) were called active. This excerpt belongs to a sample that is enriched for actives. Values without a mark were called inactive.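 The calls were made as follows: active = median seed-adjusted z-score above 1 or below -1; inactive = the rest.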
Experiment: Novel Modifiers of Survival Motor Neuron (SMN) Protein: Gene Identification via Genome-wide siRNA Screen
Conditions: HEK293T SMN2-luciferase reporter, siRNA knockdown, 72 h; actives lie on both sides
From the text: Spinal muscular atrophy (SMA) is the most common neuromuscular autosomal recessive disorder and one of the leading genetic causes of infant death. SMA results from mutations inducing loss of function or deletion in the survival of motor neuron-1 gene (SMN1), leading to deficiency of the survival motor neuron (SMN) protein. Although a second nearly identical gene, SMN2, is retained in humans, its expression primarily produces an aberrantly spliced isoform that is largely unstable and quickly degraded. We performed a genome-wide RNAi screen using a cell-based reporter assay to identify genes and pathways that modulate SMN protein stability. The screen identified over 200 genes that led to the greatest increase or decrease in luciferase expression.
Using HEK293T cells stably expressing a luciferase reporter that combines the promoter and splicing based cassettes in tandem with the major portion of the native SMN2 cDNA with luciferase, we performed a genome-wide RNAi screen to identify modulators of SMN protein levels. Luciferase is expressed when full-length SMN protein is generated with luminescence signal proportional to SMN protein levels. Our luciferase-based reporter assay was used to screen Ambion Silencer Select Human Druggable Genome siRNA library (10418 genes, 3 unique siRNAs per gene) using lipid-based reverse transfection.
Briefly, 1 pmol of each siRNA was spotted to a well of a 384-well plate (Corning, Corning, NY) and 20 microL of serum-free DMEM containing […] of Lipofectamine RNAiMax (Life Technologies, Carlsbad, CA) was then added to each well. Transfected cells were maintained at 37 degrees C in 5% CO2 for 72 hours, 20 microL of ONE-Glo Reagent (Promega) was added to wells for luciferase quantification. Raw luminescence reads were normalized to Ambion(R) Silencer(R) Negative Control #2 siRNA, then log10 transformed. A robust statistical measure of median absolute deviation (MAD) to standardize siRNA activities from each screen. Common Seed Analysis was used to help prioritize clean hits as opposed to those appearing to arise from seed based off-target effects. Candidate modulators were defined as the genes having a MAD score greater than 1.0 or less than -1.0.

Sequence | median seed-adjusted z-score
ACGGCUACGUGGUAAAGGATT against RPS6KA1 | 0.194
CCAUCUAUUCAGAGACGUATT against MUTYH | 0.024
CCAGCGCAACAAAGGAAAATT against HMX1 | 1.3 (active)
GGACUGGGAUGAUACACCUTT against SBF2 | 0.569
GGAUCCUUACUUCUUGUCATT against COQ2 | -0.0121
UCACUGAAAUGAAACUGGUTT against ACBD4 | -0.363
AAUGGAACCUGUAAGUGUATT against GCN5L2 | 0.013
GGAAGGCAUUACUCACUUATT against SIRT3 | -0.341
CCAUAGCCCAAAUCAAGGATT against SIK2 | 0.055
AAGUGACUCUAGUCGUUUATT against REM2 | 0.109
GGACAAGACGCAAGAAGAATT against TEF | 0
CGGCGUCUCUACUACGUCUTT against CLEC11A | -1.1 (active)
CACCCGCGCUCAUGAGAAATT against KLC2 | 0.0706
GAGACAACCUGCAACGACATT against GDI1 | 0.198
ACUUGAAUCUUAGCAUUCATT against RAD9A | -0.0564
GAUACUCAGAAGUUGAUAATT against MYSM1 | -0.116
GCAAGAUCUCUAUUGGUAUTT against ABCC4 | -1.66 (active)
GCUUAUGCGUAGAUCCUUUTT against SMYD4 | 0.272
CAGUGAAUCUUGGUUGUAATT against TBP | -1.25 (active)
CCUGGACGAGUUUAUAAUATT against AP1S3 | 0.153
CCCACCAAAUUGCACAAUATT against KLF13 | -0.501
CACCAGCGACGGGAUCUUATT against RHOBTB2 | -0.139
GAAGUAGACUUGAUACGAATT against AQR | -1.56 (active)
GAUCCAGAAGGGUAGUUAUTT against SERPINB2 | -0.0739
GGAGAAAGGAUCACGCUAATT against KCTD1 | 0
GUGUCUGGAUUUUCACUGATT against F11 | -0.0319
CAGUGUUAGUCAUAUCGUATT against DHX36 | 0.165

Sequence | median seed-adjusted z-score
GGAACACUUUCUCUCUAGATT against NOD2 | 0.129
GGAUUUGGAGUAGAUCAAUTT against TIAL1 | -0.985
GGACUUACACUCUUAGGAATT against MAOB | 0
GUAUCUAACUUAUCUACUATT against HTR5A | -0.0687
GUGUUAUAACAAUCGAAGATT against CAPSL | -0.168
GGCUCGAGAUUUAUACGAUTT against HECTD1 | -0.0588
CCUGGAUUACAUCUACUUATT against EPHB6 | -0.0275
AGUUAGAGGUAGCAUUAUATT against FZD5 | -0.129
CCUACUCUGUUGUUCGAAATT against C3 | 0.0281
GAUUUCUAGGCAUCCCGUATT against ARSA | 0.0938
GCAAAUCAGAGGUUCAGAUTT against SQLE | -1.14 (active)
GACUUACUUAGAUAUGAGATT against ZNF568 | 0.501
CCAAGGUACUAACAUGGGATT against AP3M1 | 0
AGAUUGUAGUUGUGGAUCATT against CDH15 | 0
CCAGGAGAUCUUUGCCUUUTT against SLC4A3 | -0.7
GCUCUUCGGGAGAAUCUUUTT against CTNNAL1 | 0.229
GGAAAAUCAUUGUGCUAAUTT against VN2R1P | -0.25
GGUAUUACUUUGCAAUCGATT against CACNA2D1 | -0.541
GGAGUGUGAUCGACCCUCATT against KRTAP5-5 | -1.07 (active)
GUAUGUCAAGGAGAACGGATT against CTSL2 | -1.04 (active)
GCAGUGAUCUAGUCUCUUUTT against GLRX | -0.0561
GCAGGUCAAAUUUCCAUAATT against ZNF175 | -0.0194
GCACCGAACCCGUCUAUCATT against POU3F4 | -0.314
AGCUUCUACCGUGUCCUUATT against UCK2 | -1.51 (active)
GCCUUCUCCUCUCAUAACATT against ZNF683 | -0.452
CCUUCACUAUUGCCCGCAATT against ABCD1 | 0
CGGUAAUAGCAAUUCAGCATT against HEATR6 | 0

Reference: PubChem BioAssay AID1347426 (Functional Genomics Laboratory (NCATS/FGL), 2020)
